From PubChem BioAssay (NCATS) come the findings set out here.

As a reminder, the AC50 is the midpoint of the concentration-response curve, whichever way the signal moves.

For test [1] the following is noted: Ebola virus entry assay, green fluorescence channel.
The conditions of test [2]: Ebola virus entry assay, blue channel fluorescence.
For test [3] the following is noted: Ebola virus entry assay, ratio channel.
For test [4] the following is noted: Ebola virus entry assay, green channel fluorescence.
The conditions of test [5]: Ebola virus entry assay, reporter ratio channel; Channel type: primary.
For test [6] the following is noted: Ebola virus entry assay, blue channel (ratio component).

Values without a mark were called inactive. For part of these data: Entries with a potency or affinity are not part of this list. Activity calls are given as the source filed them. How the calls were made is not given here.
Wherever efficacy is given: 0% is about no effect.

As to `O=Cc1ccc(O)c(O)c1O`, the efficacy in test [1] is 43%. The molecule was classed as inactive in test [2], in test [3], in test [4], in test [5] and in test [6].

On to `CCCCCCCCCCCCCCC[C@H](O)[C@@H](N)CO`, for which, in test [1], the efficacy is 25.9%. In addition, the call in test [2], in test [3], in test [4], in test [5] and in test [6] was inactive.

Regarding `C(=C\c1ccccc1)/CN1CCN(C(c2ccccc2)c2ccccc2)CC1`, the efficacy in test [1] was 12.5%. The result in test [2], in test [3], in test [4], in test [5] and in test [6] was inactive.

Take `NS(=O)(=O)c1cc(C(=O)O)c(NCc2ccco2)cc1Cl`: in test [1], the efficacy is -30.8%. The molecule was called inactive in test [2], in test [3], in test [4], in test [5] and in test [6].

For the molecule `CCCCN(CCN(CCCC)C(=O)N1CCOCC1)C(=O)N1CCOCC1`, the efficacy in test [1] is 15.6%. The result in test [2], in test [3], in test [4], in test [5] and in test [6] was inactive.

In the case of `OCC(O)CS` (stereo not given), the efficacy in test [1] is -11.9%. For the same molecule, the result in test [2], in test [3], in test [4], in test [5] and in test [6] was inactive.

Take `CC(C)(C)C(=O)NCCCC(=O)O`: the efficacy in test [1] is -17.8%. The result in test [2], in test [3], in test [4], in test [5] and in test [6] was inactive.

On to `CC1=CC(=O)c2ccccc2C1=O`, for which the efficacy in test [1] is 12.6%. Besides, the result in test [2], in test [3], in test [4], in test [5] and in test [6] was inactive.

For `CCOC(CN1CCN(CC(C)C(=O)c2ccccc2)CC1)c1ccccc1` (stereo not given), the efficacy in test [1] was 11.6%. Further, the AC50 in test [2] is 7.08 µM (active); in test [3], 10 µM (active). The molecule was classed as inactive in test [4], in test [5] and in test [6].

`O=C(O)c1cccnc1Nc1cccc(C(F)(F)F)c1`: the efficacy in test [1] is -25.4%. For the same molecule, the outcome in test [2], in test [3], in test [4], in test [5] and in test [6] was inactive.
